Measured values from PubChem BioAssay (NCATS).
Records with an inconclusive call do not appear. Activity calls are given as the source filed them. The call rests on the fitted dose curve; in most records, active means well fitted curve in the direction sought with a large enough effect; inconclusive means small, poorly fitted or top-dose-only effect, or another doubt; inactive means no such curve, though single readings can be large; an effect the other way counts as inactive or inconclusive.

Legend:
[1] = target: Arylsulfatase A (Homo sapiens) (UniProt P15289); experiment: qHTS screen for enhancers of Arylsulfatase A (ASA1): LOPAC Validation Assay (AID 720538)
Arylsulfatase A (Homo sapiens), sequence (P15289 whole entry, looked up): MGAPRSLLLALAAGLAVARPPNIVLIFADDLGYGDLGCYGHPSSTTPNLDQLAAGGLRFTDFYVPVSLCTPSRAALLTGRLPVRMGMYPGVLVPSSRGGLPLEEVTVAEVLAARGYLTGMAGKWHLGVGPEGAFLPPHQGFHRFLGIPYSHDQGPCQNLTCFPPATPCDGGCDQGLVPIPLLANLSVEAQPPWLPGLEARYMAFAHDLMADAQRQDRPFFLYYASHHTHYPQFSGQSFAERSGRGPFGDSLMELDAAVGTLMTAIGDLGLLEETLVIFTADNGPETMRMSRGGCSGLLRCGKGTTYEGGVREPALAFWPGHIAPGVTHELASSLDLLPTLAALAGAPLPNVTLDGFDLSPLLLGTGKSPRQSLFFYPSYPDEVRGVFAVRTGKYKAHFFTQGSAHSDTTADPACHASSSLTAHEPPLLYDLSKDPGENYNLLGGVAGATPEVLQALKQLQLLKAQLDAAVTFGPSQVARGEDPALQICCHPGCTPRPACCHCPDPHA
In short: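 SV40-transformed fibroblasts from an MLD patient (ASA-I179S) were treated with compound for 48 h at 37 C. They were then lysed with 0.5 mM pNCS substrate (final) for 14 h at room temperature and stopped with NaOH; signal read by fluorescence (Ex 525/Em 598 nm), with increase denoting enhanced activity.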

[2] = qHTS for compounds that reverse cellular toxicity of Amyloid beta (A-beta) peptide in yeast: LOPAC Validation Assay (AID 720559);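 further: plate controls were DMSO for no effect and equimolar ferric chloride plus clioquinol rescue for full effect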
In short: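 Yeast expressing toxic A-beta grown with pinned compounds at 30 C for 48 hr. Growth measured as absorbance at 600 nm; data normalized to DMSO and to an equimolar FeCl3/clioquinol mixture as positive control.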

[3] = qHTS for Activators of Parkin Expression: LOPAC Validation Assay (NLuc Reporter) (AID 720572)
In short: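 Compound effects on Parkin promoter activity were measured as NanoLuc luminescence after 24 h at 37 C. The neuronal reporter line also carried FLuc, which was read first. LOPAC compounds were tested at 7 concentrations, with normalization to DMSO (0%) and positive control (100%).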

[4] = qHTS for Activators of Parkin Expression: LOPAC Validation Assay (FLuc Reporter) (AID 720573)
In short: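 Neuronal cell line stably expressing FLuc/NLuc coincidence reporter under the Parkin promoter, 1,500 cells/well, dosed 24 h after seeding in 7-point series for 24 h at 37 C. FLuc luminescence read; normalized to DMSO and positive control (100%).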

[5] = target: T1, Hexokinase-4 (Homo sapiens) + Glucokinase regulatory protein (Homo sapiens) (UniProt P35557+Q14397); experiment: qHTS assay for inhibitors of recombinant human GCK-GKRP interaction: Diaphorase-coupled assay (AID 743205)
T1 sequence (P35557 whole entry, looked up): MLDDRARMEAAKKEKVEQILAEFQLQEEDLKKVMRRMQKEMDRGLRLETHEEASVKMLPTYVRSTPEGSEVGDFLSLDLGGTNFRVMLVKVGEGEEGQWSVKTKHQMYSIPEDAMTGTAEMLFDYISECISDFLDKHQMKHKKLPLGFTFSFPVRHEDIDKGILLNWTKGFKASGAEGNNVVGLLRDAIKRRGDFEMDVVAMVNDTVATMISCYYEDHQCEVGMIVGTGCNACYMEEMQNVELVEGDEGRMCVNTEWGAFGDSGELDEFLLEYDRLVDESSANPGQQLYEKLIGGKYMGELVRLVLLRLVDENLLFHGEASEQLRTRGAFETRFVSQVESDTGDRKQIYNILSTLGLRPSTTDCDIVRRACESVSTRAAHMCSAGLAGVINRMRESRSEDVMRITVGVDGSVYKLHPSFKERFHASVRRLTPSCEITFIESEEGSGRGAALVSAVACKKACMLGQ
T1 sequence (Q14397 whole entry, looked up): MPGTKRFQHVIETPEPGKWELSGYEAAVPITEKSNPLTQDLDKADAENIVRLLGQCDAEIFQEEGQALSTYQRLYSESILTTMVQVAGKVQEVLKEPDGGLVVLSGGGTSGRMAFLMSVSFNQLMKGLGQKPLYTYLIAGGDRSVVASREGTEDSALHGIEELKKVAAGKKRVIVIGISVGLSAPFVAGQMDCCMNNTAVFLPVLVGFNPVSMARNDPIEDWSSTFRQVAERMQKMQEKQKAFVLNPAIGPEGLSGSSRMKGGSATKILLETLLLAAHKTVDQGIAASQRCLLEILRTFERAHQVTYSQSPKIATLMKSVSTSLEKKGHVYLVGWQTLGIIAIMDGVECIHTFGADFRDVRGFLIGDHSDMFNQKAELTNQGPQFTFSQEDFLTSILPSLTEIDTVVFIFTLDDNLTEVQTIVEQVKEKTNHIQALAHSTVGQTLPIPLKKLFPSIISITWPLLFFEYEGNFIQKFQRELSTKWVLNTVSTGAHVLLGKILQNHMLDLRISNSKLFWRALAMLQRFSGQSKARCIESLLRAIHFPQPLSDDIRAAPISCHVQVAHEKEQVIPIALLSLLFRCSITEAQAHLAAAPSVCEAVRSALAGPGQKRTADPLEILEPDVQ
In short: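 Compounds pre-incubated 20 min with substrate, then 10 nM GST-GCK with 10 nM FLAG-GKRP added. GCK activity coupled via G6PDH and diaphorase to resorufin (5 mM glucose, 0.4 mM ATP, 0.15 mM NADP+, pH 7.6), read kinetically over 30 minutes at Ex 525/Em 590 nm.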

[6] = target: T1, Hexokinase-4 (Homo sapiens) + Glucokinase regulatory protein (Homo sapiens); experiment: qHTS assay for inhibitors of recombinant human GCK-GKRP interaction: ADP-Glo assay (AID 743206);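 further: plate controls were DMSO plus enzyme for no effect and no enzyme for full effect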
In short: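 Pin-transferred compounds meet a 15 nM GST-GCK/15 nM FLAG-GKRP/2 uM S6P mix (dispense concentrations). ATP is then added to 0.4 mM final with 5 mM glucose, and the reaction runs 60 min at room temperature. ADP is quantified luminescently.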

[7] = target: T1, Hexokinase-4 (Homo sapiens) + Glucokinase regulatory protein (Homo sapiens); experiment: qHTS assay for inhibitors of recombinant human GCK-GKRP interaction: HTRF assay (AID 743207);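 further: 0% = DMSO with GCK present and -100% = DMSO wells lacking GCK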
In short: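 HTRF binding of 5 nM GST-GCK and 5 nM FLAG-GKRP with 2 uM S6P in pH 7.1 Hepes buffer (MgCl2, KCl, DTT, Tween 20, BSA). Anti-FLAG XL665 and anti-GST donor added, 60 min at room temperature; 665/615 nm read, normalized to with- and without-GCK controls.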

[8] = qHTS Assay for Identifying Gametocytocidal Compounds (AID 743244); further: potency means the concentration at half of the fitted maximal effect;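 on max response: on the % scale 0 is the no-effect control and ±100 the full control effect; actives lower the fluorescent signal which means gametocytes are killed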; conditions: P. falciparum 3D7 stage III-V gametocytes, alamarBlue, 72 h; max response: stronger effect = lower value
In short: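 Late gametocytes (III–V), P. falciparum 3D7; 72 h drug, then 24 h alamarBlue; resazurin reduction read by fluorescence.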

C=CCN1CC[C@]23c4c5ccc(O)c4O[C@@H]2/C(=N/N=C2\CC[C@@]4(O)C6Cc7ccc(O)c8c7[C@@]4(CCN6CC=C)[C@@H]2O8)CC[C@@]3(O)C1C5
active: Potency [8] 1000 nM
inactive: Potency [1] | outcome [2] | Potency [3] | outcome [4] | Potency [5] | outcome [6] | outcome [7]

CCCN(CCC)CCc1c[nH]c2ccc(C(N)=O)cc12
inactive: Potency [1] | outcome [2] | Potency [3] | outcome [4] | Potency [5] | outcome [6] | outcome [7] | max response [8] -3.58%

Clc1cc(I)cc(Cl)c1NC1=NCCN1
inactive: Potency [1] | outcome [2] | Potency [3] | outcome [4] | Potency [5] | outcome [6] | outcome [7] | max response [8] 44.8%

CC(C)NP(=O)(NC(C)C)OP(=O)(NC(C)C)NC(C)C
inactive: Potency [1] | outcome [2] | Potency [3] | outcome [4] | Potency [5] | outcome [6] | outcome [7] | max response [8] 7.64%

CCCN(CCC)C1Cc2cc(OC)c(OC)cc2C1
inactive: Potency [1] | outcome [2] | Potency [3] | outcome [4] | Potency [5] | outcome [6] | outcome [7] | max response [8] 13.4%

c1ccc2cc(CC3=NCCN3)ccc2c1
inactive: Potency [1] | outcome [2] | Potency [3] | outcome [4] | Potency [5] | outcome [6] | outcome [7] | max response [8] 5.44%

CN1C2CCC1CC(OC(c1ccccc1)c1ccccc1N)C2 (configuration not stated)
inactive: Potency [1] | outcome [2] | Potency [3] | outcome [4] | Potency [5] | outcome [6] | outcome [7] | max response [8] 17.7%

CCCN1CCC[C@@H](c2cccc(O)c2)C1
inactive: Potency [1] | outcome [2] | Potency [3] | outcome [4] | Potency [5] | outcome [6] | outcome [7] | max response [8] 21.7%

Cc1sc2ccccc2c1CC1=NCCN1
inactive: Potency [1] | outcome [2] | Potency [3] | outcome [4] | Potency [5] | outcome [6] | outcome [7]

COc1ccc2[nH]cc(CCN)c2c1
inactive: Potency [1] | outcome [2] | Potency [3] | outcome [4] | Potency [5] | outcome [6] | outcome [7]

Cc1c2ccncc2c(C)c2c1[nH]c1ccccc12
active: Potency [8] 1780 nM
inactive: Potency [1] | outcome [2] | Potency [3] | outcome [4] | Potency [5] | outcome [6] | outcome [7]

COc1ccc2[nH]c3c(c2c1)CCNC3
inactive: Potency [1] | outcome [2] | Potency [3] | outcome [4] | Potency [5] | outcome [6] | outcome [7] | max response [8] -9.37%

CN1CC[C@@]2(C)c3cc(O)ccc3N(C)C12 (some centres not stated)
inactive: Potency [1] | outcome [2] | Potency [3] | outcome [4] | Potency [5] | outcome [6] | outcome [7]
active: Potency [8] 3160 nM

NC(=O)COc1c(F)cc(SCCNS(=O)(=O)c2ccccc2)cc1F
inactive: Potency [1] | outcome [2] | Potency [3] | outcome [4] | Potency [5] | outcome [6] | outcome [7] | max response [8] 9.54%

CC1(C(=O)O)C2CCC(O2)C1(C)C(=O)O (configuration not stated)
inactive: Potency [1] | outcome [2] | Potency [3] | outcome [4] | Potency [5] | outcome [6] | outcome [7] | max response [8] -9.57%

C[N+]1(C)CCN(c2ccccc2)CC1
inactive: Potency [1] | outcome [2] | Potency [3] | outcome [4] | Potency [5] | outcome [6] | outcome [7] | max response [8] -6.92%

CC(=O)c1c(O)c(C)c(O)c(Cc2c(O)c3c(c(C(=O)/C=C/c4ccccc4)c2O)OC(C)(C)C=C3)c1O
inactive: Potency [1] | outcome [2] | Potency [3] | outcome [4] | Potency [5] | outcome [6] | outcome [7] | max response [8] 17.7%

CN1CCC(c2c[nH]c3ccc(O)cc23)CC1
inactive: Potency [1] | outcome [2] | Potency [3] | outcome [4] | Potency [5] | outcome [6] | outcome [7] | max response [8] 11.9%

CCCCCCCCCCCCCC(=O)O[C@@H]1[C@@H](C)[C@@]2(O)[C@@H](C=C(CO)C[C@@]3(O)C(=O)C(C)=C[C@@H]23)C2C(C)(C)[C@@]21OC(C)=O (some centres not stated)
inactive: Potency [1] | outcome [2] | Potency [3] | outcome [4] | Potency [5] | outcome [6] | outcome [7] | max response [8] -2.77%

CCN(CCCl)Cc1ccccc1Br
inactive: Potency [1] | outcome [2] | Potency [3] | outcome [4] | Potency [5] | outcome [6] | outcome [7] | max response [8] -1.83%

C[C@@H]1O[C@H](C[N+](C)(C)C)CS1
inactive: Potency [1] | outcome [2] | Potency [3] | outcome [4] | Potency [5] | outcome [6] | outcome [7] | max response [8] 20.1%

N#C/C(=C/c1ccc(O)c(O)c1)C(N)=S
inactive: Potency [1] | outcome [2] | Potency [3] | outcome [4] | Potency [5] | outcome [6] | outcome [7] | max response [8] 27.1%

COC(=O)N1CCN(C(=O)Cc2ccc(Cl)c(Cl)c2)C(CN2CCCC2)C1 (configuration not stated)
inactive: Potency [1] | outcome [2] | Potency [3] | outcome [4] | Potency [5] | outcome [6] | outcome [7] | max response [8] 14.6%

C[C@H](Cc1ccc2c(c1)OC(C(=O)O)(C(=O)O)O2)NC[C@H](O)c1cccc(Cl)c1
inactive: Potency [1] | outcome [2] | Potency [3] | outcome [4] | Potency [5] | outcome [6] | outcome [7] | max response [8] 13.1%

CN1CCc2cccc(Cl)c2CC1
inactive: Potency [1] | outcome [2] | Potency [3] | outcome [4] | Potency [5] | outcome [6] | outcome [7] | max response [8] 33.5%

N[C@@H](Cn1ccc(=O)[nH]c1=O)C(=O)O
inactive: Potency [1] | outcome [2] | Potency [3] | outcome [4] | Potency [5] | outcome [6] | outcome [7] | max response [8] 15.1%

C=CCN1CCC23c4c5ccc(O)c4O[C@H]2C(=O)CC[C@@]3(O)C1C5 (some centres not stated)
inactive: Potency [1] | outcome [2] | Potency [3] | outcome [4] | Potency [5] | outcome [6] | outcome [7] | max response [8] 7.07%

C[Se]C[C@H](N)C(=O)O
inactive: Potency [1] | outcome [2] | Potency [3] | outcome [4] | Potency [5] | outcome [6] | outcome [7] | max response [8] -6.02%
